Compound activity (PubChem)
PolyA inhibitor: inhibitors of polyadenylation in S. cerevisiae; activity score, % at 12 µM; AID 1875; actives 0.02% (n = 300,000); S. cerevisiae SKY197-pL101 polyadenylation reporter, beta-gal luminescence; efflux-impaired pdr1/pdr3 knockout yeast; score 100 = 6 SD above DMSO;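 active = lowest replicate activity score at least 50, where 100 means six control SD above control mean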;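 note: yeast exposed to compound for 9 h at 30 °C; higher score means more reporter readthrough which indicates perturbed polyadenylation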
JMJD2C inh: human JMJD2C demethylase inhibition | Q9H3R0 | GST-JMJD2C(1-420) H3K9me3 demethylation, DELFIA europium | inhibition, % at 2.35 µM | actives 0.069% (n = 330,000) | AID 2099;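 active = more than half of a compound's replicate wells show inhibition beyond 50%, single wells judged on their own value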;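 note: signal counts dimethyl H3K9 product captured on neutravidin plate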
Target sequence (Q9H3R0 1-420 limits assumed): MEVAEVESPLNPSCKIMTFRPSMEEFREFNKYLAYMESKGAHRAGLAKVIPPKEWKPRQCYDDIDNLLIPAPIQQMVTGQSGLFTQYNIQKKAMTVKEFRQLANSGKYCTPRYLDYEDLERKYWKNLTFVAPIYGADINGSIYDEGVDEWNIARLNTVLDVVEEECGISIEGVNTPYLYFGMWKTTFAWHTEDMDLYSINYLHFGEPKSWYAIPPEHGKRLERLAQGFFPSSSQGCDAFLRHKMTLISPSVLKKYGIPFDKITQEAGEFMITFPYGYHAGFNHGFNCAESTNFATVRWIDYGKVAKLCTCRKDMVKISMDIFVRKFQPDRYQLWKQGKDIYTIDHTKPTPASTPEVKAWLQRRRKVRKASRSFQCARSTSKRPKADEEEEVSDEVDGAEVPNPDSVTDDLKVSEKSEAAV
VLA-4 inh: inhibition in a human VLA-4 binding assay. VLA-4 expressing cells, ligand binding flow cytometry. actives 0.2% (n = 330,000). P13612. inhibition, % (about 7 µM as worked out from the volumes in the protocol); in the data active = inhibition above about 50%
ABCB6 inh MLPCN: human ABCB6 transporter inhibition. Q9NP58. K562-ABCB6 porphyrin accumulation, flow cytometry, 1 h; hits give low values. fluorescence ratio to DMSO, % at 10 µM. actives 0.19% (n = 360,000);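 active = fluorescence ratio to DMSO below 75%, the collection mean minus 3 SD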;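 note: signal is porphyrin accumulated inside mitochondria; lower ratio means ABCB6 inhibition with less porphyrin fluorescence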
ABCB6 inh CP1: human ABCB6 transporter inhibition; shares compounds with ABCB6 inh MLPCN; K562-ABCB6 porphyrin accumulation, flow cytometry, 1 h; hits give low values; ratio response (% of DMSO), % at 10 µM; 700 tested, under 10 active; AID 602430;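 active = repeat-averaged ratio response below 75% of DMSO, the collection mean minus 3 SD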;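 note: median porphyrin fluorescence at 575 nm with 488 nm excitation from mitochondria; lower ratio means less porphyrin signal so ABCB6 inhibition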
Large screens that a line does not name were inactive (follow-up assays come after a bar, where shown). In the library only some 0.44% were active in any assay of this set; here they are far more common.

CC1(C(=O)NS(=O)(=O)c2ccccc2)CCN1C(=O)Cc1ccccc1 (stereo not drawn)	none (no result: PolyA inhibitor, JMJD2C inh, VLA-4 inh)
CC1C(=O)Nc2ccccc2N1C(=O)C1CC1 (stereo not drawn)	ABCB6 inh MLPCN 72.0 | ABCB6 inh CP1 inactive
CC1(C(=O)NS(=O)(=O)c2ccc(C#N)cc2)CCN1C(=O)CCc1ccc(Cl)cc1Cl (stereo not drawn)	ABCB6 inh MLPCN 73.0 (no result: PolyA inhibitor, JMJD2C inh, VLA-4 inh) | ABCB6 inh CP1 inactive
COc1cccc(NC(=O)CCN2C(=O)c3cccc([N+](=O)[O-])c3C2=O)c1	none
O=C(Nc1nnc(-c2ccc(F)cc2)o1)c1cc(Cl)sc1Cl	none
O=S(=O)(c1ccccc1)N1CCN(C2CCN(Cc3ccccc3)CC2)CC1	none
CC(C)(C)c1ccc(CC(=O)N2CCC2(C)C(=O)NS(=O)(=O)c2ccccc2C(F)(F)F)cc1 (stereo not drawn)	none (no result: PolyA inhibitor, JMJD2C inh, VLA-4 inh) | ABCB6 inh CP1 inactive
CCCOc1ccc(-c2nc(=S)[nH][nH]2)cc1	ABCB6 inh MLPCN 69.0 | ABCB6 inh CP1 inactive
C/C=C(\C)CN1CCN(c2cccc(C)c2C)CC1	ABCB6 inh MLPCN 24.0 | ABCB6 inh CP1 inactive
CC(=O)c1ccc(OC2(C)CCN(Cc3ccc(C)cc3)C2)cc1 (stereo not drawn)	none (no result: PolyA inhibitor, JMJD2C inh, VLA-4 inh)
CCn1c(SCC(=O)Nc2ccc3c(c2)c2ccccc2n3CC)nnc1-c1ccco1	none
O=C1CCc2cc(S(=O)(=O)Nc3ccc(F)cc3)ccc2N1	none (no result: PolyA inhibitor)
COC(=O)[C@H](CCSC)NC(=O)Nc1ccc(C)c(C)c1	ABCB6 inh MLPCN 69.0 | ABCB6 inh CP1 inactive
CCc1ccccc1NC(=O)c1cc(=O)c2ccccc2o1	ABCB6 inh MLPCN 67.0 | ABCB6 inh CP1 inactive
COC(=O)c1c(C)[nH]c(C(=O)C(C)OC(=O)c2cc(C)oc2C)c1C (stereo not drawn)	none (no result: PolyA inhibitor)
CC(=O)CN1C(=O)NC(c2ccccc2)(c2ccccc2)C1=O	ABCB6 inh MLPCN 46.0 | ABCB6 inh CP1 inactive
COc1ccc(-c2nnc(SCC(=O)Nc3nc4ccccc4s3)n2C)cc1	none (no result: VLA-4 inh)
CCOc1ccc(C(C(=O)NCC2CCCO2)N(Cc2cccnc2)C(=O)c2snc(C(N)=O)c2N)cc1 (stereo not drawn)	ABCB6 inh MLPCN 74.0 (no result: VLA-4 inh) | ABCB6 inh CP1 inactive
COc1ccccc1OC(C)C(=O)Nc1ccccc1C(=O)NCc1cccnc1 (stereo not drawn)	none
CCOC(=O)C1CCCN(C2CC(=O)N(c3ccc(N4C(=O)CC(N5CCCC(C(=O)OCC)C5)C4=O)cc3)C2=O)C1 (stereo not drawn)	none
O=C1NC(=O)C(=Cc2ccccc2)N1	none (no result: PolyA inhibitor, JMJD2C inh, VLA-4 inh)
Cc1cccn2c(=O)c3cc(S(=O)(=O)c4ccccc4)c(=N)n(Cc4ccco4)c3nc12	ABCB6 inh MLPCN 66.0 | ABCB6 inh CP1 inactive
O=S(=O)(c1ccc2ccccc2c1)N1CCN(C2CCN(Cc3ccccc3)CC2)CC1	ABCB6 inh MLPCN 48.0 | ABCB6 inh CP1 inactive
O=C(Nc1ccsc1C(=O)O)c1cccc(Oc2ccccc2)c1	none
O=C(NCc1ccc2c(c1)OCO2)c1ccc(Cl)c(S(=O)(=O)N2CCOCC2)c1	ABCB6 inh MLPCN 53.0 | ABCB6 inh CP1 inactive
CCC(=O)c1ccc(OCC(=O)OCC(=O)N2CCCc3ccccc32)cc1	none
c1ccc(OCCNc2ccn3nc(-c4ccc(OCCN5CCOCC5)cc4)cc3n2)cc1	ABCB6 inh MLPCN 74.0 (no result: PolyA inhibitor, JMJD2C inh, VLA-4 inh) | ABCB6 inh CP1 inactive
Cc1cc(Cl)ccc1NC(=O)CN1CCCC1	none
CC(=O)/C(N=Nc1ccc2c(c1)OCO2)=C(\C)O	ABCB6 inh MLPCN 74.0 | ABCB6 inh CP1 inactive
CC1(C(=O)NS(=O)(=O)c2cccc(Cl)c2)CCN1C(=O)Cc1ccc(Cl)cc1Cl (stereo not drawn)	none (no result: PolyA inhibitor, JMJD2C inh, VLA-4 inh)
CC1(C(=O)NS(=O)(=O)c2ccc(F)cc2F)CCN1C(=O)CCc1ccc(Cl)cc1Cl (stereo not drawn)	none (no result: PolyA inhibitor, JMJD2C inh, VLA-4 inh) | ABCB6 inh CP1 inactive
Cc1cccn2c(=O)c3cc(S(=O)(=O)c4ccc(F)cc4)c(=N)n(Cc4ccco4)c3nc12	none
CC(CCc1ccccc1)NC(=O)c1ccc2nc(N3CCOCC3)sc2c1 (stereo not drawn)	PolyA inhibitor inconclusive
O=C(Cn1cnc(S(=O)(=O)N2CCCC2)c1)Nc1cccc(Br)c1	none
Cc1cccc(S(=O)(=O)NC(=O)C2(C)CCN2C(=O)Cc2ccccc2)c1 (stereo not drawn)	none (no result: PolyA inhibitor, JMJD2C inh, VLA-4 inh) | ABCB6 inh CP1 inactive
NC(=O)c1ccccc1NC(=O)C(c1ccccc1)c1ccccc1	none
COC(=O)c1c(NC(=O)c2cccc([N+](=O)[O-])c2)sc(C(N)=O)c1C	none
CCN1C(=O)CSc2ccc(C(=O)NCc3ccco3)cc21	ABCB6 inh MLPCN 53.0 | ABCB6 inh CP1 inactive
COc1ccc(-n2nc(C(=O)NCC3CCCO3)c3ccccc3c2=O)cc1 (stereo not drawn)	ABCB6 inh MLPCN 16.0 | ABCB6 inh CP1 inactive
Cc1ccc2oc(=O)c3cnn(CC(=O)NCCc4ccsc4)c3c2c1	ABCB6 inh MLPCN 54.0 | ABCB6 inh CP1 inactive
CCn1c(SCC(=O)n2c(C)c(C)c3ccccc32)nnc1-c1ccco1	ABCB6 inh MLPCN 73.0 | ABCB6 inh CP1 inactive
Cc1ccc(S(=O)(=O)NC(=O)C2(C)CCN2C(=O)Cc2ccc(-c3ccccc3)cc2)cc1 (stereo not drawn)	none (no result: PolyA inhibitor, JMJD2C inh, VLA-4 inh) | ABCB6 inh CP1 inactive
O=C(c1nsc(Cl)c1Cl)N1CCCCC1	PolyA inhibitor inconclusive
Cc1ccc(-c2nc3s/c(=C\c4ccco4)c(=O)n3n2)cc1	ABCB6 inh MLPCN 70.0 | ABCB6 inh CP1 inactive
O=C(Nc1cccc(Cl)c1)NC1CCN(C2CCCCC2)C1 (stereo not drawn)	ABCB6 inh MLPCN 47.0 | ABCB6 inh CP1 inactive
Cc1ccc(F)c(S(=O)(=O)NC(=O)C2(C)CCN2C(=O)Cc2cccc3ccccc23)c1 (stereo not drawn)	none (no result: PolyA inhibitor, JMJD2C inh, VLA-4 inh) | ABCB6 inh CP1 inactive
CC(=O)Oc1cccc(/C=C2\Sc3ccccc3C2=O)c1	ABCB6 inh MLPCN 72.0 | ABCB6 inh CP1 inactive
Cc1cccc(S(=O)(=O)NC(=O)C2(C)CCN2C(=O)Cc2ccc(Cl)cc2Cl)c1 (stereo not drawn)	none (no result: PolyA inhibitor, JMJD2C inh, VLA-4 inh) | ABCB6 inh CP1 inactive
Cc1cc2c(C)nc(Cc3ccccc3)nc2o1	ABCB6 inh MLPCN 9.0 | ABCB6 inh CP1 inactive
COC(=O)c1c(NC(=O)c2ccccc2C(=O)O)sc2c1CCC2	none
CCCS(=O)(=O)NC(=O)C1(C)CCN(C(=O)c2c(C)noc2C)C1 (stereo not drawn)	none (no result: PolyA inhibitor, JMJD2C inh, VLA-4 inh)
CC(=O)Nn1c(C)nnc1-n1nc(C)cc1C	none
COc1ccc(C(=O)NCCCN2CCOCC2)cc1S(=O)(=O)N1CCCc2ccccc21	none
CC1CC(C)CN(C(=O)c2ccc(C(=O)c3ccccc3)cc2)C1 (stereo not drawn)	none
CC1(C)CC(=O)C=C(Nc2cc(-c3ccccc3)[nH]n2)C1	ABCB6 inh MLPCN 47.0 | ABCB6 inh CP1 inactive
O=C(Nc1nnc(-c2ccccc2)o1)c1cc(Cl)sc1Cl	ABCB6 inh MLPCN 69.0 | ABCB6 inh CP1 inactive
c1ccc(COc2cccc(-c3cc4nc(NCc5ccc6c(c5)OCO6)ccn4n3)c2)cc1	ABCB6 inh MLPCN 68.0 (no result: PolyA inhibitor, JMJD2C inh, VLA-4 inh) | ABCB6 inh CP1 inactive
CC1(C(=O)NS(=O)(=O)c2cccc(C#N)c2)CCN1C(=O)CCc1ccccc1 (stereo not drawn)	none (no result: PolyA inhibitor, JMJD2C inh, VLA-4 inh) | ABCB6 inh CP1 inactive
